# Rows were chosen to be rich in hits. Some 2.3% of all compounds tested hit in one or more screens of this group.
# TDP43 rescue: inhibitors of TDP-43 toxicity in yeast; Potency, µM (doses to about 46.1 µM), actives largely listed as activators; TDP-43 expressing yeast growth rescue, BacTiter-Glo, 24 h; 1.8% of 410,000 active; also: nearly all actives have a fitted effect of over 50% in size
#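 In this qHTS, compounds that restore growth of yeast expressing TDP-43 appear as activators. Cells (OD600=0.02, galactose medium, raffinose-pregrown) are incubated with compound 24 hr at 30 deg C and growth is quantified by BacTiter-Glo.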
# Mm-Cpn inhibitor: blocks the Methanococcus maripaludis chaperonin Mm-Cpn. purified Mm-Cpn ATPase, ADP Transcreener TR-FRET. Potency, µM (doses to about 76.9 µM), hits mostly inhibitors. 0.031% of 330,000 active. AID 504842; also: nearly all actives have a fitted effect of over 80% in size
#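 Purified archaeal chaperonin (25 nM final) was preincubated with compound for 10 min at 37°C, then ATP (10 uM final) was added for 30 min at 37°C in Tris pH 7.4/KCl/MgCl2/DTT buffer. ADP was quantified by HTRF Transcreener TR-FRET.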
# CCT modulator: changes cytosolic chaperonin activity | activity change, % (test concentration not listed), hits read low | 0.3% of 360,000 active | purified chaperonin ATPase assay, HTRF ADP detection, 30 min | AID 651819; in the data active = activity change below about -30%
#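 Nucleotide hydrolysis assay: TRiC at 20–40 nM final (set by batch activity) with 10 uM ATP, 30 min at 37 °C, in presence of 76 uM compound. Detection by competitive ADP HTRF, 30 min ambient.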
# Abeta rescue: restores growth of yeast expressing A-beta42 peptide | 0.063% of 410,000 active | yeast expressing A-beta42, growth rescue, OD600, 48 h; response scale: 0% DMSO, 100% iron-clioquinol control | Potency, µM (series often up to 46.1 µM), hits mostly activators; also: nearly all actives have a fitted effect of over 55% in size
#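 Yeast growth medium received pinned compounds, then yeast cells expressing toxic A-beta were added; plates incubated at 30 C for 48 hr. Growth read as absorbance at 600 nm, normalized to DMSO and equimolar FeCl3 plus clioquinol controls.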
# FUS yeast rescue: suppressors of FUS proteinopathy in yeast; 0.24% of 390,000 active; S. cerevisiae FUS-expressing, growth rescue, OD600, 24 h; Potency, µM (doses to about 76.6 µM), usual class: activators; also: nearly all actives have a fitted effect of over 55% in size
#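 Steps: raffinose overnight preculture; dilution to OD 0.005 in 2% galactose minimal medium; compound addition (concentration series); 24hr at 30C, 99% humidity; absorbance read at 600 nm.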
# aSyn rescue: inhibitors of alpha-synuclein toxicity in yeast; Yeast expressing alpha-synuclein, growth rescue, BacTiter-Glo, 24 h; 0.14% of 370,000 active; Potency, µM (doses to about 46.1 µM), actives largely listed as activators; also: nearly all actives have a fitted effect of over 65% in size
#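 Rescue of yeast growth: cells expressing toxic alpha-synuclein, induced in galactose at OD600 0.02, incubated with compound 24 h at 30 C. ATP luminescence quantified growth; inhibitors of toxicity appear as activators.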
# Numbers stand for hits; i = inactive; ? = inconclusive; nt = no result shown; [ ] = dose if it differs, or a comment. Unless noted, calls follow the shape of the dose curve; as a rule, active = well fitted curve in the direction sought with a large enough effect; inconclusive = small, poorly fitted or top-dose-only effect, or another doubt; inactive = no such curve, though single readings can be large; an effect the other way counts as inactive or inconclusive.
SMILES,TDP43 rescue,Mm-Cpn inhibitor,CCT modulator,Abeta rescue,FUS yeast rescue,aSyn rescue
CCCC1CCC2(CCCN2CCOC(=O)Nc2ccccc2)CC1 (configuration not stated),nt,nt,nt,nt,i,nt
Cc1ccccc1N1CC(c2nc3ccccc3n2CCC2CCCCC2)CC1=O (configuration not stated),22µM,nt,nt,i,?,nt
COc1ccc(C(=O)Nc2ccnn2C2CCN(Cc3cnn(C)c3)CC2)cc1,i,i,i,i,i,i
CC1CCCCN1C(=O)c1cccc(NC2=C(Cl)C(=O)N(Cc3ccccc3)C2=O)c1 (configuration not stated),18µM,i,i,i,i,i
O=C(/C=C/c1cccc(Br)c1)c1ccc2c(c1)OCO2,11.2µM,?,i,i,i,i
Cc1ccc(CNc2nc3cc(-c4ccccc4C)sc3c(=O)n2C)c(C)c1,i,nt,i,i,?,?
CCC1CCCCN1S(=O)(=O)c1ccc2c(c1)CCCN2C(C)=O (configuration not stated),?,nt,nt,i,i,nt
CC(NC(=O)c1nn(C)c2c1CSc1ccccc1-2)c1ccccc1 (configuration not stated),17.8µM,nt,nt,i,?,nt
COCCCN1C(=O)[C@H](CC(=O)NCCc2ccccc2OC)[C@]2(C(=O)OC)CCCCC=C12,nt,nt,nt,nt,i,nt
O=c1oc2ccccc2cc1-c1nc(-c2cccs2)cs1,i,i,i,i,i,i
Cc1cc(Cl)c2oc(C(=O)N3CCN(C(=O)c4ccco4)CC3)c(C)c2c1,22.4µM,i,i,i,?,i
CCOc1ccccc1C(=O)Nc1cccc2ccc(C)nc12,20µM,nt,nt,i,i,nt
COc1ccc(-c2csc(NC(=O)C3COc4ccccc4O3)n2)cc1OC (configuration not stated),35µM,i,i,i,i,i
S=c1[nH]nc(-c2n[nH]c3c2CCC3)n1N=Cc1c[nH]c2ccccc12,nt,nt,nt,nt,i,nt
CC1(C)CC(=O)C2=C(C1)Nc1cc3c(cc1C2c1ccc2c(c1)OCO2)OCO3 (configuration not stated),i,i,i,i,35µM,i
COC(=O)c1c(-c2ccccc2OC)sc2cc3c(cc12)OCO3,?,?,i,i,i,i
CCc1ccc2occ(CC(=O)Nc3ccc(OC)c(Cl)c3)c2c1,16µM,nt,nt,i,i,?
COc1ccc(Cl)cc1-c1cc(C(=O)NCc2cccc(Cl)c2)[nH]n1,i,nt,i,i,i,i
CC(=O)NC(C)(c1ccccc1)c1nc(-c2cncnc2)cs1 (configuration not stated),i,nt,i,i,i,i
CCC(C)(C)NC(=S)Nc1ccccc1C,i,i,i,12.6µM,i,i
Cn1nc(C(=O)NCC2COc3ccccc3O2)c2ccccc2c1=O (configuration not stated),20µM,i,i,i,i,i
CCc1cccc(C)c1NC(=O)COC(=O)C1CCN(S(=O)(=O)c2ccccc2)CC1,i,i,i,i,i,i
CC(C)(C)OC(=O)N1CCC(N[C@@H](Cc2ccccc2)C(=O)NCC(c2ccccc2)c2ccccc2)(C(=O)NC2CCCCC2)CC1,nt,nt,nt,nt,i,nt
C=CCCC(=O)N1CCC(C(=O)NCC2COc3ccccc3O2)CC1 (configuration not stated),nt,nt,nt,nt,i,nt
Cc1ccc(CCNC(=O)CCS(=O)(=O)c2ccc3c(c2)oc(=O)n3C)cc1,i,i,i,i,i,i
SMILES,TDP43 rescue,Mm-Cpn inhibitor,CCT modulator,Abeta rescue,FUS yeast rescue,aSyn rescue
CSc1ncc(Cl)c(C(=O)Nc2cccc(Cl)c2)n1,22µM,i,i,i,i,i
CCn1c2ccccc2c2cc(NC(=O)COC(=O)c3cc(F)ccc3F)ccc21,nt,nt,nt,nt,i,nt
COC(=O)[C@]12C[C@H](CC(=O)N3CCN(C(=O)C4CC4)CC3)C(=O)N(Cc3ccco3)C1=C[C@H](C1CCCC1)O[C@@H]2C,nt,nt,nt,nt,i,nt
Cc1cccc2cc(CN(Cc3nnnn3Cc3ccco3)C3CCCC3)c3nnnn3c12,7.1µM,i,i,i,i,?
CCCCCn1c(CCCNC(=O)c2cccc(C)c2)nc2ccccc21,35µM,nt,nt,i,?,nt
Cc1cccc(-c2nc(CCNC(=O)c3ccc(Br)o3)cs2)c1,15.8µM,nt,nt,i,i,nt
Cc1ccc2c(c1)N(CCCC(=O)N(C)Cc1ccc(F)cc1)C(=O)CO2,nt,nt,nt,nt,i,nt
CCOC(=O)c1cc(-c2ccc(C)cc2)n(CCC(=O)NC(C)CC)c1C (configuration not stated),14.1µM,i,i,i,i,i
O=C1C2C3C=CC(C3)C2C(=O)N1CN(Cc1ccccc1)CN1C(=O)C2C3C=CC(C3)C2C1=O (configuration not stated),5.6µM,i,i,i,i,i
FC(F)(F)c1nnc2c(Sc3ccccn3)nc3ccccc3n12,16µM,i,i,i,i,i
O=C(CSc1ccc(-c2ccccn2)nn1)Nc1ccc(F)c(F)c1,12.6µM,i,i,i,i,i
O=C(COc1ccccc1)Nc1ccc2[nH]ncc2c1,i,i,i,i,i,i
Cc1c(CCC(=O)O)c(=O)oc2cc3oc4c(c3cc12)CCCC4,i,i,i,i,i,?
C/C(=N/OC(=O)c1ccccc1Br)c1ccc(C)cc1,14.1µM,i,i,i,i,i
Nc1ccc2c(c1)-c1ccc(F)cc1C2=O,i,nt,i,i,nt,14µM
O=C(CSc1nnc2ccc(-c3ccccn3)nn12)Nc1cccc(F)c1,i,nt,-44.9,i,i,i
CCOC(=O)c1cnc(Nc2ccccc2)nc1C(F)(F)F,17.8µM,i,i,i,i,i
COc1ccc(-c2cc(C(=O)NN=Cc3ccc(-c4ccccc4)cc3)[nH]n2)cc1,nt,nt,nt,nt,i,nt
Cn1c(OCC2CCCO2)nc2cc(-c3ccccc3)sc2c1=O (configuration not stated),35µM,nt,-48,i,i,i
CCOC(=O)CC[C@@]1(C(=O)OCC)C[C@@H](CC(=O)NCC23CC4CC(CC(C4)C2)C3)C(=O)N2CCCC=C21,nt,nt,nt,nt,i,nt
CCCC1CCC2(CCCN2CCOC(=O)Nc2ccccc2C)CC1 (configuration not stated),nt,nt,nt,nt,i,nt
COc1cccc(NC(=O)COc2ccccc2C(=O)Nc2ccccc2)c1,nt,nt,nt,nt,nt,i
Cc1ccc(NC(=O)CC2C(=O)OCC3CCCCN32)cc1Cl (configuration not stated),i,i,i,i,i,i
COc1ccc(C2Nc3ccccc3C(=O)N2c2ccccc2F)cc1COc1ccc(NC(C)=O)cc1 (configuration not stated),nt,nt,nt,nt,nt,i

# Assay outcomes (PubChem)
